The source of these data is ChEMBL document CHEMBL1157539, “Thousands of chemical starting points for antimalarial lead identification” (Nature, 2010).

Assay type in all cases: functional
Test [1] concerns Plasmodium falciparum. Put plainly: GSK_TCMDC: Inhibition of Plasmodium falciparum 3D7 in whole red blood cells, using parasite LDH activity as an index of growth. Test compounds present at 2uM.
Test [2] concerns Plasmodium falciparum. The test can be described thus: GSK_TCMDC: Inhibition of Plasmodium falciparum Dd2 in whole red blood cells, using parasite LDH activity as an index of growth. Test compounds present at 2uM.
The subject of another test is HepG2. The test can be described thus: GSK_TCMDC: Percent inhibition of human HepG2 cell line. Test compounds present at 10uM.

Molecules are shown by their SMILES.

Regarding `c1ccc(Nc2nc(-c3ccccn3)cs2)nc1`, the Inhibition (as a rule, the share of the control response that was lost under treatment) with Plasmodium falciparum [1] is 87%; in the test with Plasmodium falciparum [2], 93%; with HepG2 it was 45%.
As for `C#CCOc1ccc2ccccc2c1CNCCCCCCNCc1c(OCC#C)ccc2ccccc12.CS(=O)(=O)O`, the values for the Inhibition in the test on Plasmodium falciparum [1], in the test on Plasmodium falciparum [2] and with HepG2 were 100%, 98% and 100%, respectively.
Turning to `COc1cc(NC(=O)/C=C/c2cc(F)cc(F)c2F)cc(OCCN2CCN(CCN3CCOCC3)CC2)c1.O=C(O)C(=O)O`, the Inhibition with Plasmodium falciparum [1] is 100%; in the test on Plasmodium falciparum [2] it was 94%; in the test with HepG2, 21%.
For `Cl.O=C(Nc1ccc2c(c1)CCNCC2)c1ccc(-c2ccc(Cl)cc2)cc1`, in that order: 96%, 38% and 71%.
For `O=C(NCC1CCN(Cc2cccc(C(F)(F)F)c2)C1)c1cc(-c2cccc(F)c2)cs1.O=C(O)C(F)(F)F` (stereo not given), in that order: 87%, 5% and 19%.
With `COC(=O)c1cccc(N2CCN(CCCNC(=O)/C(=C/C=C/c3cc4cc(Cl)c(Cl)cc4[nH]3)OC)CC2)c1.Cl`, the Inhibition is 100% in the test with Plasmodium falciparum [1], 59% in the test on Plasmodium falciparum [2] and 38% in the test with HepG2.
For `O=C(CSc1nc2ccccc2c(=O)n1CC1CCCO1)Nc1cc(C(F)(F)F)ccc1Cl` (stereo not given), in that order: 97%, 95% and 12%.
For `CN1CCCC(CN2CCN(Cc3cccc(-c4ccc(-c5nc6ccccc6[nH]5)s4)c3)CC2)C1.O=C(O)C(F)(F)F` (stereo not given), in that order: 99%, 99% and 52%.
For `Cc1nc(C)c(-c2ccc(S(=O)(=O)c3ccc(Cl)cc3)cc2)c(O)c1Cl`, in that order: 98%, 96% and 0%.
On to `Nc1nccc2ccc(-c3cccnc3)cc12`, for which the Inhibition with Plasmodium falciparum [1] amounted to 97%; with Plasmodium falciparum [2], 95%; in the test with HepG2 it was 9%.
